Compound activity (PubChem)
gsp antagonist: antagonizes gsp, the McCune-Albright syndrome mutation | AID 624288 | 0.4% of 340,000 active | gsp-mutant cells, cAMP HTRF, 30 min | Potency, µM (top dose mostly 76.9 µM), for inactives: at the highest dose activity change, negative = inhibition, usual class: inhibitors; calls by dose curve; cell line not stated here;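 further: intracellular cAMP measured with PDE inhibitor Ro 20-1724 present during compound exposure; on the % scale 0 is the no-effect control and ±100 the full control effect; nearly all actives have a fitted effect of over 65% in size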
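G418-selected cells were plated in DMEM/10% FBS for 16-24 h at 37C, then treated with compounds plus the PDE inhibitor […] (300 uM solution added) for 30 min at 37C. Intracellular cAMP was measured by HTRF after 30 min lysis at room temperature.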
S-ASM inh: blocks human secretory acid sphingomyelinase | 0.006% of 340,000 active | Potency, µM (highest dose often 57.5 µM), for inactives: at the top dose activity change, negative = inhibition, actives largely listed as inhibitors | placental ASM, HMU-PC fluorogenic substrate, 60 min | P17405 | AID 504937; active means well fitted inhibition curve with a large enough effect; inconclusive means small, poorly fitted or top-dose-only effect; inactive means no such curve, though single readings can be large or run the other way
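Fluorogenic HMU-PC substrate (9 uM final) is turned over by placental ASM in 60 min at 37 C after a 10 min compound preincubation. Reaction ended by alkaline stop (pH 10), with fluorescence read at 386/447 nm.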
Chronic BCR inh: blocks chronic active B-cell receptor signaling; 0.05% of 340,000 active; Potency, µM (doses to about 46.1 µM), for inactives: at the highest dose activity change, negative = inhibition, actives largely listed as inhibitors; AID 493014; ABC-DLBCL IkBa-CBG/CBR reporter, luminescence ratio, 4 h; active means well fitted inhibition curve with a large enough effect in the signal ratio, with a control signal flat, not every such curve was filed as active; inconclusive means small, poorly fitted or top-dose-only effect, or effect the other way, or a change in a side signal; the % refers to the signal ratio;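 further: plate controls were basal doxycycline-induced cells for no effect and cells given 10 µM MG132 for full effect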
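Compounds up to 46 uM were incubated four hours with TMD8 cells whose green CBG68 luciferase is fused to IkappaBalpha; red CBR luminescence normalised the signal, and concentration-effect curves were fitted to fusion, red and ratio data.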
MBNL1-CUG inh: inhibitors of human MBNL1 binding to CUG repeat RNA; Q9NR56; TR-FRET MBNL1-His/biotin-(CUG)12 binding, 665/545 ratio; Potency, µM (series often up to 57.5 µM), for the others: at the top dose activity change, negative = inhibition, usual class: inhibitors; 0.036% of 280,000 active; active means well fitted inhibition curve with a large enough effect in the signal ratio, with a control signal flat, not every such curve was filed as active; inconclusive means small, poorly fitted or top-dose-only effect, or effect the other way, or a change in a side signal; inactive means no such curve, though single readings can be large or run the other way; the % refers to the signal ratio; further: on the % scale 0 is the no-effect control and ±100 the full control effect
Target sequence (Q9NR56 whole entry, looked up): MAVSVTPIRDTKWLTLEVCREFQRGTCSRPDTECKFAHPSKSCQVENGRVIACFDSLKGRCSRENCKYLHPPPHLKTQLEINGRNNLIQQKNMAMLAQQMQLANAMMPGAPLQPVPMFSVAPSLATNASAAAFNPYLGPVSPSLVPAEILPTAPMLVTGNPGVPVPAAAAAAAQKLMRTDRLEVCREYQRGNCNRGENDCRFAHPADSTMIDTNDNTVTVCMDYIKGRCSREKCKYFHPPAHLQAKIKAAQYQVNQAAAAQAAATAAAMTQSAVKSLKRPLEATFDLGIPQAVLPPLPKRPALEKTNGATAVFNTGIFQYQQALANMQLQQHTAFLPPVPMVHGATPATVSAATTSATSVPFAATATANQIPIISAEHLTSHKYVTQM
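Ratiometric TR-FRET (665 over 545 nm, excitation 340 nm) tracks disruption of MBNL1-His/biotin-(CUG)12 complex after 60 min at room temperature, with compounds at 92 nM to 58 uM final.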
gsp agonist: activates gsp, the McCune-Albright syndrome mutation | 0.13% of 340,000 active | AID 624287 | gsp mutant cells, cAMP HTRF, 30 min | Potency, µM (doses to about 76.9 µM), for inactives: at the top dose activation (cAMP increase), most hits filed as activators; active means well fitted activation curve with a large enough effect; inconclusive means small, poorly fitted or top-dose-only effect, or another doubt; inactive means no such curve, though single readings can be large or run the other way; cell line not stated here;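 further: phosphodiesterase inhibitor Ro 20-1724 added with compounds to block cAMP breakdown; nearly all actives have a fitted effect of over 60% in size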
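Cells in DMEM/10% FBS with G418 were pretreated with compounds in DMSO plus […] (300 uM stock) for 30 min at 37C. cAMP was measured by HTRF (cAMP-d2 plus anti-cAMP antibody-K) after 30 min at room temperature.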
Numbers without * were called inactive; i = inactive; ? = inconclusive; . = no result shown; ! = not confirmed by another sample; [ ] = dose if it differs, or a comment. Most compounds without a hit are left out; they make up all but 0.62% or so of the library. Potency means the concentration at half of the fitted maximal effect.

SMILES | gsp antagonist | S-ASM inh | Chronic BCR inh | MBNL1-CUG inh | gsp agonist
Cc1ccc(NC(=O)c2ccc3c(c2)C(=O)N(CC2CCCO2)C3=O)cc1C (stereo not given) | -25% | -10% | ? | ? | -17%
Cc1cc(C)n2c(SCC(=O)NC3CCCCC3)nnc2n1 | 4% | 4% | 4% | 6% | 14µM*
CN1CCN(S(=O)(=O)c2ccc(N(C)Cc3ccc(C(F)(F)F)cc3)c([N+](=O)[O-])c2)CC1 | 3% | -18% | ? | . | 13%[15.4 µM]
CCOC(=O)CSc1cc(=O)n(C)c2cc(Cl)ccc12 | -19% | -1% | 2% | 14% | 16µM*
Cc1ccc2[nH]nc(C(=O)N3CCCC(C(=O)c4ccc(Cl)cc4)C3)c2c1 (stereo not given) | 14µM* | -5% | ? | -8% | -13%[15.4 µM]
O=S(=O)(c1cccc(NC(=S)N2CCN(c3ccc(F)cc3)CC2)c1)C(F)F | ? | -15% | ? | -3% | -13%
COc1ccccc1NC(=O)Cc1noc(CSc2cc(C)c3ccccc3n2)n1 | -13% | -3% | ? | 10% | -1%
O=C(N/N=C/c1ccc(-c2ccccc2Cl)o1)c1ccccc1 | -29% | 93% | ? | -3% | -12%[15.4 µM]
CN1CCN(c2ccc(NC(=O)c3cc4ccccc4o3)cc2)CC1 | -3% | 0% | 9% | -25% | -57%
CC(=O)Nc1ccc(N=Nc2ccccc2)cc1[N+](=O)[O-] | -9% | 18% | . | . | -23%[15.4 µM]
O=C(N/N=C/c1cccc(Br)c1)c1ccc(Cn2cc(Br)cn2)o1 | 35µM* | -13% | -3% | . | 35%[15.4 µM]
CCOC(=O)c1ccc(N2C(=O)c3n[nH]c(-c4ccco4)c3C2c2cccc([N+](=O)[O-])c2)cc1 (stereo not given) | -16% | 28µM* | -1% | . | ?
COc1ccc(-c2onc(C)c2-c2cscn2)c(O)c1 | . | 1% | ? | -2% | -2%[15.4 µM]
COCCCn1c(=O)/c(=C\c2cccc(OC)c2OC)s/c1=C(/C#N)C(=O)Nc1ccc(C(=O)O)cc1 | 14µM* | 8% | ? | ? | 0%
Cc1ccccc1OCC(=O)OCC(=O)NC1CCCC1 | . | . | . | . | -51%
COc1cccc(/C=C/c2onc(C)c2S(=O)(=O)N2CCC(C(=O)N3CCCCC3)CC2)c1 | . | . | -4% | . | .
COc1ccccc1NC(=O)Cn1c(C)cc(=O)c2cccc(OC)c21 | 28µM* | -3% | ? | -5% | 1%[15.4 µM]
COc1cc(C)nc(N(C)S(=O)(=O)c2ccccc2Cl)n1 | 32µM* | -2% | 1% | -5% | -1%
Cc1cc(NC(=O)CSc2nc3ccccc3n2CCC#N)no1 | 10µM* | 9% | -4% | 1% | -6%[15.4 µM]
O=C1c2ccccc2C(=O)c2c(Nc3ccc(CCO)cc3)ccc(O)c21 | ? | -9% | -1% | ? | ?
CSCCC(NC(=O)COc1ccccc1)C(=O)N1CCCCCC1 (stereo not given) | -2% | 4% | 8% | . | -22%
Cc1nn2c(=O)cc(COC(=O)c3c(F)cccc3Cl)nc2s1 | -5% | -1% | ? | . | ?
C[C@@H]1CN([C@H](C)CO)C(=O)CCCn2nncc2CO[C@H]1CN(C)C(=O)c1ccc(N2CCN(C)CC2)cc1 | . | . | . | . | -48%
Cc1ccc(/C=C2\SC(=S)N(CCC(=O)NNC(=O)c3ccccc3O)C2=O)cc1 | 1% | -2% | ? | -9% | 15%
CC(C)(C)C1CCc2onc(C(=O)Nc3ccc4c(c3)OCO4)c2C1 (stereo not given) | 2% | 3% | -1% | 1% | -2%[15.4 µM]
SMILES | gsp antagonist | S-ASM inh | Chronic BCR inh | MBNL1-CUG inh | gsp agonist
CCN(CC)S(=O)(=O)c1cccc(C(=O)Nc2nnc(C)s2)c1 | -15% | 6% | 5% | -19% | 21%[15.4 µM]
NC(=O)c1ccsc1NC(=O)CN1CCN(S(=O)(=O)c2ccccc2C(F)(F)F)CC1 | 50µM* | -12% | . | . | 15%
COc1ccccc1NC(=O)CC1C(=O)Nc2ccccc2N1C(=O)c1ccccc1 (stereo not given) | -52% | 4% | 1% | -7% | 1%[15.4 µM]
COc1cc(/C=C2\SC(=Nc3ccccc3)N(CCc3c[nH]c4ccccc34)C2=O)ccc1OC(C)C(=O)O (stereo not given) | 35µM* | -12% | ? | -11% | 8%[15.4 µM]
CC(C)(C)C1CCc2c(sc(NC(=O)C3CC=CCC3C(=O)O)c2C#N)C1 (stereo not given) | 40µM* | 9% | ? | . | -4%
O=C(NC1CCCCC1)c1sc(=S)n2c1[nH]c(=O)c1ccccc12 | 45µM* | -1% | ? | -3% | -37%
Nc1nonc1-n1nnc(C(=O)N/N=C/c2cccc(Cl)c2)c1-c1cccs1 | 40µM* | -10% | ? | 10% | -2%
COc1ccc(CCNc2nc(-c3ccc(O)cc3)cs2)cc1OC | 35µM* | 0% | ? | -6% | 7%
O=C1c2ccccc2C(O)(c2ccccc2)N1c1ccc([N+](=O)[O-])cc1Cl (stereo not given) | -10% | -7% | . | . | 53%[15.4 µM]
CCOc1ccc(S(=O)(=O)NCCc2ccccn2)cc1 | 8% | 6% | 5% | . | -17%
CCN(CC)C(=O)[C@H]1C[C@H](CC(=O)NC(C)(C)C)C(=O)N2CCc3c([nH]c4cc(CCC(=O)N(C)C)ccc34)[C@]12C | 6% | -1% | 2% | . | .
Cc1cc(NC(=O)c2cc(-c3ccccn3)nc3ccc(Br)cc23)no1 | -11% | 0% | -3% | 1% | ?
Cc1cc(C)n2nc(C)c(Br)c2n1 | -14% | 1% | 3% | -4% | 3%[15.4 µM]
O=C(O)c1ccc(S(=O)(=O)N[C@H](Cc2c[nH]c3ccccc23)C(=O)O)cc1 | . | . | 0% | . | .
O=c1[nH]c(=O)n(Cc2ccccc2)c2c1C(C(F)(F)F)(C(F)(F)F)N=C(c1ccco1)N2 | 35µM* | 1% | -9% | -1% | -5%
Cc1ccc(Cl)cc1N1CCN(C(=O)C2CCN(S(=O)(=O)c3c(C)nn(C)c3C)CC2)CC1 | 40µM* | ? | -1% | 1% | -5%[15.4 µM]
CCO[C@@H]1OC(C(=O)N2CCN(Cc3ccc4c(c3)OCO4)CC2)=C[C@H](C2CCCCC2)[C@H]1CCCO | ? | 6% | -4% | -3% | .
Cc1nn(-c2ccccc2)c(C)c1NC(=O)COc1ccc2ccccc2c1 | 16µM* | -1% | ? | -3% | -56%
CCOC(=O)C1=C(C)NC(C)=C(C(=O)OCC)C1C(=O)OCC(=O)N1c2ccccc2CC1C (stereo not given) | 11µM*! | 39% | ? | -2% | -18%
COc1ccc2[nH]c3c(N4CC(C)OC(C)C4)ncnc3c2c1 (stereo not given) | 4% | 140% | 15% | 1% | 22%
Nn1c(SCC(=O)N2CCCC2=O)nnc1-c1cccs1 | 7% | 1% | -1% | . | 0%
CCc1nnc(NC(=O)CSc2nnc(-c3ccccc3O)n2CC)s1 | -7% | 4% | ? | 4% | 13%
